From PubChem BioAssay
A selection: hits, their analogues and other compounds. The true share with any hit is near 2.3%.
CHRM1 antagonist = human M1 muscarinic receptor antagonists, primary screen, CHO-K1 cells, Fluo-8 calcium fluorescence, 1536-well | CHO-K1 hM1, ACh EC80 antagonist | hit rate 1.3% among 360,000 | inhibition, % at 3 µM | AID 588852, 2011;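 active means percent inhibition above its own plate's cutoff, namely the mean of that plate's compound wells plus 3 SD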;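 further: peak over basal fluorescence ratio during 140 s after agonist addition; 0% = ACh EC80 plus DMSO and 100% = DMSO alone without agonist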
Target sequence (P11229 whole entry, looked up): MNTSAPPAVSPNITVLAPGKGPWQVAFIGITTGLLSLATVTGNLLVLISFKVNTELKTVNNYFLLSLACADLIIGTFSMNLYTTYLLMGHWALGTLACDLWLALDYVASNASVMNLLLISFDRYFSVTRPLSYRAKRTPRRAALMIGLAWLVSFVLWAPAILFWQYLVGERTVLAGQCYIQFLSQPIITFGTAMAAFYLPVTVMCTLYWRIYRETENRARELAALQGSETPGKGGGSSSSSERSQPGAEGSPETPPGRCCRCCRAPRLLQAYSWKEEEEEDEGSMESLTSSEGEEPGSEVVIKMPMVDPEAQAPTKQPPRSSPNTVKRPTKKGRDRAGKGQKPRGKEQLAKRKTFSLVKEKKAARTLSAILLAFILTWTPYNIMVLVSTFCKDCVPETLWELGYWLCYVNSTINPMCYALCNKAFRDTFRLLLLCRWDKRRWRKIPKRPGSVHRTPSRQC
CHRM1 agonist = human M1 muscarinic receptor agonists, primary screen, Fluo-8 calcium fluorescence, CHO-K1 cells, HTS; CHO-K1 hM1, agonist mode; 0% DMSO, 100% acetylcholine EC100; AID 588814, 2011; hit rate 0.33% among 360,000; Muscarinic acetylcholine receptor M1 (Homo sapiens), P11229; activation, % at 3 µM;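 active means activation above the run's mean compound activation plus 3 SD, cut at about 16% in these data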;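 further: peak over basal fluorescence ratio within a 140 s kinetic read after compound addition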
CHO-K1 Ca PAM = nonselective calcium activators in parental CHO-K1 cells, primary screen, counter-screen for M1 PAM project, cell-based, Fluo-8 calcium fluorescence, full deck, 1536-well; ATP EC20; 0% at ATP EC20, 100% at ATP max; AID 602247, 2012; hit rate 0.02% among 360,000; activation, % at 3 µM;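 active means activation above the run cutoff, the mean activation of all test compounds plus 3 SD, cut at about 40% in these data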;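 further: peak over basal fluorescence ratio in a 140 s read after ATP addition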
CHO-K1 Ca antag = M1 antagonist counterscreen hit in parental CHO-K1 cells; ATP-induced calcium, Fluo-8 fluorescence; inhibition, % at 3 µM; hit rate 0.6% among 360,000;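 active means inhibition above a per-plate cutoff, the plate's mean sample inhibition plus 3 SD, cut at about 24% in these data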;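 further: 0% = DMSO plus EC80 ATP and 100% = DMSO alone without ATP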
M1 PAM = human M1 muscarinic receptor positive allosteric modulators, primary screen, CHO-K1 cells, Fluo-8 calcium fluorescence, 1536-well | Muscarinic acetylcholine receptor M1 (Homo sapiens), P11229 | CHO-K1 hM1, ACh EC20; 0% = ACh EC20, 100% = maximal ACh | activation, % at 3 µM | hit rate 0.088% among 360,000; in the data active means activation above about 19%, passing the limit was not always enough
CHO-K1 Ca ag = counter-screen for M1 agonists: effect in parental CHO-K1 cells; AID 602248, 2012; activation, % at 3 µM; Fluo-8 calcium fluorescence; scaled to maximal ATP response, vehicle zero; hit rate 0.48% among 360,000; in the data active means activation above about 15%;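 further: untransfected CHO-K1 host cells lacking M1 receptor as counterscreen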
* = called active by the depositor; x = no result shown.

SMILES	CHRM1 antagonist	CHRM1 agonist	CHO-K1 Ca PAM	CHO-K1 Ca antag	M1 PAM	CHO-K1 Ca ag
CC(C)Oc1cccc(C(=O)C2CCCN(Cc3cnn(C(C)C)c3)C2)c1 (centres undefined)	11.6	-12.9	21.4	-6.3	-16.9	0.0
COC(=O)c1cnc(Nc2nc(C(N)Cc3ccc(OC)cc3)cs2)nc1C(F)(F)F (centres undefined)	-3.5	3.5	17.1	-1.8	3.1	3.5
Cc1ccc(-n2sc3cc(F)ccc3c2=O)c(C)c1	-8.9	17.5*	-1.8	-0.3	-4.1	14.9
Cc1cc(C)cc(OCC(=O)Nc2ccc(N3CCCC3)cc2)c1	56.5*	-12.1	0.2	-10.2	-35.7	-0.5
O=C(NC(c1ccc(-c2ccccc2)cc1)c1cnccn1)C1CCN(Cc2ccc(Oc3ccccc3)cc2)CC1 (centres undefined)	14.6	-3.8	9.1	7.0	-7.8	3.2
c1ccc(NCn2cncn2)nc1	-6.6	-0.2	-2.0	27.9*	4.4	-0.2
CC(=O)Nc1cccc(-n2nnc(SCC(=O)Nc3ccc(F)c(Cl)c3)n2)c1	-3.8	0.3	-1.5	15.3	0.8	22.0*
FC(F)(F)c1cc(Cl)c2nc(-c3ccccc3)c(Cc3ccccc3)n2c1	-9.6	-6.0	10.1	4.0	1.9	0.4
O=S(=O)(c1ccc(Cl)cc1)N1CCC(O)(CN2CCN(Cc3ccccc3)CC2)CC1	11.1	-12.6	6.3	2.8	-30.2	4.3
CCOC(=O)C1=NN(C(=O)c2ccc(C)cc2)C(O)(c2ccc(Cl)cc2)C1 (centres undefined)	3.2	22.0*	-2.1	-5.3	-5.1	13.1
CC[C@@H](C)[C@@H]1CN([C@@H](C)CN2CCC[C@H]2CN2C(N)=NC[C@H]2CC(C)C)C(=N)N1CCc1ccc(Cl)c(Cl)c1	38.5*	-13.3	10.6	-3.5	-39.4	-0.3
O=C1NC(=S)S/C1=C\C=C\c1ccc([N+](=O)[O-])o1	55.3*	17.5*	1.7	43.6*	-4.9	25.9*
COc1cc(/C=N/NC(=O)C2COc3ccccc3O2)ccc1O (centres undefined)	8.0	-2.2	-6.6	14.7	-7.9	1.9
CC(=O)Nc1cccc(Nc2cnccn2)c1	1.2	-4.9	-1.1	8.4	-2.7	0.6
CCc1nnc(NC(=O)CCC(=O)N2CCN(C3CCCCC3)CC2)s1	-1.5	18.9*	9.6	-15.8	-3.9	0.6
S=c1[nH]nc(-c2ccncc2)n1/N=C/C=C/c1ccccc1	-11.7	3.0	14.8	-8.5	13.9	0.6
CCc1ccccc1NC(=O)N1C2CCCC1CC(NC(=O)C(C)(C)C)C2 (centres undefined)	47.8*	-6.3	-7.2	-7.2	-16.3	0.5
CCC1(c2ccccc2)NC(=O)N(CC(=O)Nc2cccnc2Cl)C1=O (centres undefined)	-10.5	4.1	23.5	-2.1	13.6	2.3
O=C(Nc1nc2ccccc2s1)C1CCN(S(=O)(=O)c2cc([N+](=O)[O-])ccc2Cl)CC1	53.3*	-1.2	-19.7	40.3*	-16.7	8.8
CNC(=O)CSc1nnc(-c2ccco2)n1-c1ccccc1OC	-25.5	4.0	11.0	-8.8	24.6*	0.3
COc1ccc(C[C@@H]2CN3C(=NC[C@@H]3C)N2CCNC(=O)c2ccc(C)c(Br)c2)cc1	40.5*	-12.9	0.5	-6.3	-37.3	0.2
COc1cc(NC(=O)C2(C)CCCN2C)cc(OC)c1OC (centres undefined)	-13.9	-1.0	-14.3	28.0*	8.0	-0.4
CC1(c2ccc(OC(F)F)cc2)NC(=O)N(CC(=O)c2ccc3c(c2)OCO3)C1=O (centres undefined)	1.4	42.9*	-15.7	0.2	-10.1	35.8*
CCCCCC(=O)N1C[C@@H](n2cc(-c3ccc(F)cc3)nn2)[C@H](O)C[C@@H]1c1ccc(Cl)cc1	10.7	-3.2	-4.7	6.9	-6.1	0.5
Nc1ccc(N2CCCCC2)c(Cl)c1	-12.5	-6.2	-1.6	-0.4	10.8	-0.4
SMILES	CHRM1 antagonist	CHRM1 agonist	CHO-K1 Ca PAM	CHO-K1 Ca antag	M1 PAM	CHO-K1 Ca ag
Nc1ccc2nc3n(c(=O)c2c1)CCC3	-2.5	2.5	-4.8	26.4*	5.6	-0.1
CN(CC(=O)Nc1ccc(F)cc1)C(=O)CSc1ccc2c(c1)OCCO2	-3.3	-2.2	8.5	-6.8	5.0	0.4
CCCNC(=O)C1(C)CCN(Cc2noc(-c3ccccc3OC)n2)C1 (centres undefined)	-9.9	-2.5	-3.7	-7.2	5.1	-0.1
CCN=c1sc(C(=O)NCCc2ccccc2)cc(=O)n1CC	30.2*	4.4	6.7	14.8	-3.6	6.1
O=C(NNC(=O)c1ccc([N+](=O)[O-])cc1)c1ccncc1	-4.6	-1.5	21.4	-9.7	5.7	0.3
Cc1c(Br)c([N+](=O)[O-])nn1CC(=O)N1CCc2ccccc2C1	6.8	-9.0	4.8	10.3	-1.9	0.4
COc1cccc(/C=N/NC(=O)C(C)Cn2cnc3ccccc32)c1 (centres undefined)	-5.4	-3.9	15.5	-11.8	2.8	1.1
COc1cccc(C2SCC(=O)N2c2ccc(Cl)cc2)c1OC (centres undefined)	50.7*	-8.7	-4.0	0.4	-20.1	0.1
CCCOc1ccc(C2C(C(=O)c3ccco3)=C(O)C(=O)N2CCCn2ccnc2)cc1OC (centres undefined)	-7.0	-3.5	21.5	-9.9	4.3	0.7
COCCn1c(CN2CCN(c3ccc(OC)cc3)CC2)nc2c1c(=O)n(C)c(=O)n2C	-3.9	-6.4	4.1	-6.4	4.9	0.1
CN(C)C=Nc1nonc1-c1ccccc1	-6.2	-3.5	1.5	-10.5	2.9	0.8
CN1OC[C@@H]2CN(C(=O)NC3CCCCC3)[C@H](c3ccc(N4CCCCC4)cc3)C[C@@H]21	-9.8	-8.3	13.1	3.1	12.5	0.4
CCOc1ccc(Br)cc1S(=O)(=O)Nc1ccc(NC(=O)c2ccccc2F)cc1	6.0	-8.4	25.5	-6.5	-1.9	2.6
CCN(c1ccc(NS(=O)(=O)c2cc(Cl)ccc2Cl)cc1)C(C)C	75.5*	-12.7	14.3	-13.3	-25.5	-0.1
CCc1ccc(C2C(C#N)=C(N)SC(N)=C2C#N)cc1	20.0	17.2*	-4.4	-9.6	-18.4	21.4*
COC(C(=O)Nc1ccc(F)cc1)c1ccccc1 (centres undefined)	-6.4	0.8	-2.0	15.1	6.5	0.0
